# Measured values: PubChem BioAssay
# Where “and” joins values, the source holds several entries; their conditions need not be identical. Equal values may be shown once. Calls of active or inactive are those of the source. Unless noted, no rule for the calls is given here.
# Columns and labels:
# [1] = circadian clock period modulators, cell-based, LOPAC library, luminescence reporter (AID 2774); conditions: circadian reporter cells, at 7 µM, actives lie on both sides;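 also: values are relative to mean of DMSO wells on each plate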
# [2] = system: Hepatitis C virus NS3 helicase; assay: HCV NS3 helicase inhibitors, primary screen, biochemical, fluorescence polarization, LOPAC1280 library (AID 687035; in the data active = inhibition above about 37%); conditions: Purified HCV NS3 helicase, Cy5-dT15 ssDNA binding fluorescence polarization; stronger effect = higher value; concentration not given here
# [3] = Cy5 fluorescence quenching or enhancement artefacts, artefact control for HCV NS3 helicase inhibitor project, biochemical, LOPAC1280 (AID 687037); conditions: Cy5-DNA-NS3h complex fluorescence interference counterscreen
# [4] = system: Aerobactin synthetase IucA (Klebsiella pneumoniae); assay: IucA aerobactin synthetase inhibitors, biochemical, Tocris library, absorbance (AID 1345561); conditions: purified IucA enzyme assay, absorbance (OD) read-out; stronger effect = lower value;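 tested at 8 µM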;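 also: 100% = enzyme without compound and 0% = no enzyme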
# [5] = inhibitors of Cryptococcus chitosan production, flow cytometry, Cibacron Brilliant Red staining (AID 1347148); conditions: Cryptococcus neoformans chitosan, stronger effect = lower value; at 10 µM unless noted;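 also: compound exposure lasted three days at 37 degrees C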
# [6] = phospholipid biosynthesis inhibitors in animal cells, primary screen, cell-based, LOPAC library, screen 4 (AID 1347384); conditions: phospholipid biosynthesis inhibition screen, at 10 µM
# [7] = viability rescue of complex I mutant cybrids, primary screen, cell-based, galactose medium, ATP luminescence (AID 1645843;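 active = z-score of at least 1.8 in each of two replicates, scored against plate mean and spread of sample wells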;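 also: positive z means more ATP and so rescue of galactose-driven cybrid death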); conditions: complex I mutant cybrid cells, 72 h, stronger effect = higher value
# [8] = liver-stage malaria parasite growth inhibition, primary screen, cell-based, HepG2, luciferase luminescence, HepG2 viability (AID 624349; in the data active = parasite load remaining mostly below about 12%, no sharp cut-off; inactive = mostly above about 10%;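 also: 100% = mean of DMSO negative control wells on the same plate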); conditions: P. berghei liver stage in HepG2, luciferase luminescence, concentration not given here; parasite load remaining: stronger effect = lower value; viability: measured here: HepG2 viability without parasites
# [9] = sensitizers of A549 cells to miR-34 induction, primary screen, imaging, A549 dox-inducible miR-34, nuclei and caspase counts (AID 1347080;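 active = compounds whose cell count with miR-34 switched on is under 0.7 times the count with it off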); conditions: A549 miR-34 inducible, Hoechst nuclei count, 48 h
# [10] = survival rescue of mitochondrial mutant cells in low glucose, primary screen, MELAS cybrids, Rieske KO mouse fibroblasts, CellTiter-Glo (AID 1508586;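 active = mean z-score across replicates of 1.96 or higher in either the MELAS or the Rieske mutant cell line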;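 also: z relative to plate mean and SD of compound and empty wells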)
# [11] = hESC survival regulators, cell-based (AID 493140); conditions: human embryonic stem cell survival screen; stronger effect = higher value;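 also: cells exposed to compounds for four days before counting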
# [12] = kinase inhibitors against Plasmodium liver-stage infection, cell-based, known kinase inhibitor set, luminescence, hepatoma host viability (AID 624392); conditions: Plasmodium liver stage in hepatoma cells, luciferase luminescence, concentration not given here; liver cell % of control: measured here: host liver cell viability; parasite % of control: stronger effect = lower value;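 also: infected cells incubated roughly two days before readout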
# [13] = stronger effect = lower value, cell number ratio, induced over uninduced
# [14] = measured here: relative caspase fold change +Dox/-Dox
# [15] = measured here: total cells with miR-34 induction, stronger effect = lower value
# [16] = measured here: total cells without miR-34 induction
# [17] = MELAS cybrid survival, CellTiter-Glo 48 h, stronger effect = higher value
# [18] = Rieske KO mouse fibroblast survival, CellTiter-Glo 72 h
smiles,measurement,setting,value
O=[N+]([O-])c1cccc2c(Br)[nH]nc12,period change,[1],-0.085 h (inactive)
same,inhibition,[2],-1% (inactive)
same,fluorescence ratio (interference),[3],0.9 (inactive)
same,remaining activity,[4],94.1% (inactive)
same,fold fluorescence,[5],16.8 [at 206.6 µM] (inactive)
same,outcome,[6],inactive
same,z-score,[7],1.04 (inactive) and -0.23 (inactive)
CN/C(=C/[N+](=O)[O-])NCCSCc1ccc(CN(C)C)o1,parasite load remaining,[8],43.4% (inactive) and 51.6% (inactive)
same,viability,[8],47.5% and 107%
same,remaining activity,[4],114% (inactive)
same,fold change,[9]; [13],0.9 (inactive) and 0.849 (inactive) and 0.891 (inactive)
same,fold change,[9]; [14],0.927 and 0.503 and 1.27
same,cell count,[9]; [15],8480 and 7980 and 9140
same,cell count,[9]; [16],9410 and 10300
same,z-score,[10]; [17],-0.0746 (inactive) and -0.291 (inactive)
same,z-score,[10]; [18],-0.171 and 0.538
same,z-score,[7],-0.09 (inactive) and 0.3 (inactive)
Oc1cc2c(c(Cl)c1O)CCNCC2c1ccccc1 (configuration not stated),period change,[1],0.11 h (inactive)
same,fluorescence ratio (interference),[3],0.6 (active)
same,remaining activity,[4],120% (inactive)
same,fold change,[9]; [13],1.3 (inactive) and 0.885 (inactive)
same,fold change,[9]; [14],0.646 and 0.88
same,cell count,[9]; [15],5030 and 5850
same,cell count,[9]; [16],3880 and 6610
same,outcome,[6],inactive
same,z-score,[7],0.1 (inactive) and -0.405 (inactive)
CC[N+](CC)(CC)CC(=O)Nc1c(C)cccc1C,period change,[1],0.065 h (inactive)
same,inhibition,[2],-2% (inactive)
same,fluorescence ratio (interference),[3],1 (inactive)
same,remaining activity,[4],100% (inactive) and 106% (inactive)
same,fold fluorescence,[5],6.95 [at 145.6 µM] (inactive)
same,outcome,[6],inactive
same,z-score,[7],0.42 (inactive) and 1.23 (inactive) and 0.065 (inactive)
O=C(Nc1ccccc1)c1cc([N+](=O)[O-])ccc1Cl,period change,[1],-0.23 h (inactive)
same,inhibition,[2],-5% (inactive)
same,fluorescence ratio (interference),[3],1 (inactive)
same,remaining activity,[4],120% (inactive)
same,fold fluorescence,[5],3.58 [at 180.7 µM] (inactive)
same,outcome,[6],inactive
same,z-score,[10]; [17],-0.372 (inactive)
same,z-score,[10]; [18],0.0531
same,z-score,[7],-0.715 (inactive) and -0.72 (inactive)
CC1(C)CCC(C)(C)c2cc(C(=O)Nc3ccc(C(=O)O)cc3)ccc21,survival,[11],83.8 (inactive)
same,cell count,[9]; [15],5520 and 7570
same,cell count,[9]; [16],5900 and 8080
same,z-score,[7],1.25 (inactive)
Cc1ccc(C(=O)Cn2c3c(sc2=N)CCCC3)cc1,remaining activity,[4],107% (inactive)
same,fold fluorescence,[5],5.78 [at 174.6 µM] (inactive)
same,z-score,[10]; [17],1.05 (inactive)
same,z-score,[10]; [18],-0.573
same,z-score,[7],-0.225 (inactive)
Brc1c(Br)c(Br)c2n[nH]nc2c1Br,parasite load remaining,[8],65.4% (inactive)
same,viability,[8],173%
same,liver cell % of control,[12],96.1%
same,parasite % of control,[12],91.6% (inactive)
same,inhibition,[2],-6% (inactive)
same,fluorescence ratio (interference),[3],1 (inactive)
same,remaining activity,[4],108% (inactive)
same,fold change,[9]; [13],1.03 (inactive) and 1.02 (inactive)
same,fold change,[9]; [14],1.41 and 1.13
same,cell count,[9]; [15],10300 and 7940
same,cell count,[9]; [16],9970 and 7790
same,outcome,[6],inactive
same,z-score,[7],-0.92 (inactive) and -0.58 (inactive)
C/C(=C\c1ccc(C(=O)O)cc1)c1ccc2c(c1)C(C)(C)CCC2(C)C,period change,[1],0.4 h (inactive)
same,survival,[11],85.2 (inactive)
same,inhibition,[2],0% (inactive)
same,cell count,[9]; [15],6410 and 5680 and 8680
same,cell count,[9]; [16],6200 and 5870 and 8620
same,outcome,[6],inactive
same,z-score,[7],1.45 (inactive) and 1.6 (inactive)
CCCCCCC(=O)OC1CC(C)(C)NC(C)(C)C1,inhibition,[2],-4% (inactive)
same,fluorescence ratio (interference),[3],0.9 (inactive)
same,remaining activity,[4],97.8% (inactive)
same,fold change,[9]; [13],0.999 (inactive) and 0.934 (inactive)
same,fold change,[9]; [14],0.562 and 1.2
same,cell count,[9]; [15],9880 and 8660
same,cell count,[9]; [16],9890 and 9270
same,outcome,[6],inactive
same,z-score,[7],0.56 (inactive) and 0.015 (inactive)
O=S(=O)(c1ccccc1)N(CC(F)(F)F)c1ccc(C(O)(C(F)(F)F)C(F)(F)F)cc1,remaining activity,[4],101% (inactive)
same,fold change,[9]; [13],0.946 (inactive) and 1.36 (inactive) and 0.863 (inactive)
same,fold change,[9]; [14],0.813 and 0.647 and 1.59
same,cell count,[9]; [15],5490 and 6260 and 4300
same,cell count,[9]; [16],5810 and 4590 and 4980
same,z-score,[10]; [17],-0.346 (inactive)
same,z-score,[10]; [18],-0.159
same,z-score,[7],-0.605 (inactive)
Cc1ccc([N+](=O)[O-])cc1S(=O)(=O)N(C)C,inhibition,[2],0% (inactive)
same,fluorescence ratio (interference),[3],1 (inactive)
same,remaining activity,[4],93.4% (inactive)
same,fold change,[9]; [13],0.957 (inactive) and 0.856 (inactive)
same,fold change,[9]; [14],1.62 and 1.47
same,cell count,[9]; [15],9070 and 7620
same,cell count,[9]; [16],9480 and 8900
same,outcome,[6],inactive
same,z-score,[7],0.32 (inactive) and -0.31 (inactive)
CCCCCCCCCCC(C)(C)C(=O)Nc1c(OC)cc(OC)cc1OC,inhibition,[2],-1% (inactive)
same,fluorescence ratio (interference),[3],1 (inactive)
same,remaining activity,[4],89.7% (inactive)
same,fold change,[9]; [13],1.03 (inactive) and 0.876 (inactive)
same,fold change,[9]; [14],2.03 and 1.56
same,cell count,[9]; [15],8990 and 6930
same,cell count,[9]; [16],8710 and 7910
same,outcome,[6],inactive
same,z-score,[7],-1.29 (inactive) and -0.7 (inactive)
COc1ccc2c(c1)c(CC(=O)N1CCOCC1)c(C)n2C(=O)c1ccc(Cl)cc1,period change,[1],-0.115 h (inactive)
same,survival,[11],105 (inactive)
same,remaining activity,[4],123% (inactive)
same,fold fluorescence,[5],2.56 (active)
same,z-score,[10]; [17],-0.237 (inactive)
same,z-score,[10]; [18],-0.286
same,z-score,[7],-0.295 (inactive)
Nc1ncnc2n[nH]c(Nc3ccc(F)cc3)c12,parasite load remaining,[8],34.8% (inactive)
same,viability,[8],85.8%
same,inhibition,[2],-5% (inactive)
same,fluorescence ratio (interference),[3],1 (inactive)
same,remaining activity,[4],105% (inactive)
same,z-score,[10]; [17],-0.494 (inactive)
same,z-score,[10]; [18],0.733
same,z-score,[7],0.375 (inactive) and 0.16 (inactive)
CC(C)[C@@H]1CC[C@@H](C)C[C@@H]1P(=O)(c1ccccc1)c1ccccc1,inhibition,[2],2% (inactive)
same,fluorescence ratio (interference),[3],1 (inactive)
same,remaining activity,[4],100% (inactive)
same,fold change,[9]; [13],0.961 (inactive) and 0.925 (inactive)
same,fold change,[9]; [14],0.895 and 1.06
same,cell count,[9]; [15],8530 and 7980
same,cell count,[9]; [16],8880 and 8620
same,outcome,[6],inactive
same,z-score,[7],0.1 (inactive) and -0.24 (inactive)
C[C@@H](CN1CCC(Cc2ccccc2)CC1)[C@@H](O)c1ccc(O)cc1,period change,[1],0.12 h (inactive)
same,inhibition,[2],-3% (inactive)
same,fluorescence ratio (interference),[3],1 (inactive)
same,remaining activity,[4],113% (inactive)
same,fold change,[9]; [13],0.971 (inactive) and 0.906 (inactive)
same,fold change,[9]; [14],0.907 and 0.699
same,cell count,[9]; [15],9590 and 8970
same,cell count,[9]; [16],9880 and 9910
same,outcome,[6],inactive
same,z-score,[7],-1.21 (inactive) and -0.605 (inactive)
CCCCCCCCc1ccc(-c2ccc(C(=O)O)cc2)cc1,inhibition,[2],0% (inactive)
same,fluorescence ratio (interference),[3],1 (inactive)
same,remaining activity,[4],95.4% (inactive)
same,fold change,[9]; [13],0.939 (inactive) and 0.915 (inactive)
same,fold change,[9]; [14],0.89 and 1.73
same,cell count,[9]; [15],8400 and 8360
same,cell count,[9]; [16],8950 and 9140
same,outcome,[6],inactive
same,z-score,[7],0.205 (inactive) and -0.145 (inactive)
Cn1cnc2c(NCc3ccccc3)nc(NCCO)nc21,period change,[1],0.235 h (inactive)
same,survival,[11],92.8 (inactive)
same,inhibition,[2],-2% (inactive)
same,fluorescence ratio (interference),[3],0.9 (inactive)
same,remaining activity,[4],120% (inactive)
same,fold fluorescence,[5],4.59 [at 167.6 µM] (inactive)
same,outcome,[6],inactive
same,z-score,[7],0.355 (inactive) and 0.005 (inactive)
